This is an account of results in PubChem BioAssay.

In test [1] the test system is XIP peptide (Xip251-270) binding. Put plainly: XIP fragment 251-270 binding compounds – biochemical, small-molecule microarray, fluorescence 635/667 nm, 0.1 µg/mL protein, primary screen (AID 1182). The note with it: fluorescent protein binding, 635 nm, higher = more signal, called active from +8 up or from −8 down.
The next test relates to XIP peptide (Xip251-270). Put plainly: compounds binding XIP fragment 251-270 – biochemical, small-molecule microarray, fluorescence 635/667 nm, 0.5 µg/mL protein, primary screen (AID 1183). To be noted: fluorescence 635 nm, higher = more signal.
Test [2] in a line: blood-stage malaria parasite viability loss – strain 3D7, DAPI fluorescence, 100 nL, primary screen (AID 1184).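 Also: parasites grown inside human red blood cells in medium with human serum.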 The note with it: P. falciparum 3D7 growth, 3 d, higher = more signal.
The target in test [3] is Homeobox protein Hox-A13 (Mus musculus) (UniProt Q62424). Put plainly: disruptors of Hoxa13 oligonucleotide interaction – biochemical, fluorescence polarization, labeled oligonucleotide, primary screen (AID 1185). The note with it: Hoxa13:DNA binding, 15 min, higher = more signal, called active from +8 up or from −8 down. A general note: In fluorescence polarisation assays a small probe gives low polarisation when free and higher when bound to something large.
Sequence of Homeobox protein Hox-A13 (Mus musculus) (Q62424 whole entry, looked up): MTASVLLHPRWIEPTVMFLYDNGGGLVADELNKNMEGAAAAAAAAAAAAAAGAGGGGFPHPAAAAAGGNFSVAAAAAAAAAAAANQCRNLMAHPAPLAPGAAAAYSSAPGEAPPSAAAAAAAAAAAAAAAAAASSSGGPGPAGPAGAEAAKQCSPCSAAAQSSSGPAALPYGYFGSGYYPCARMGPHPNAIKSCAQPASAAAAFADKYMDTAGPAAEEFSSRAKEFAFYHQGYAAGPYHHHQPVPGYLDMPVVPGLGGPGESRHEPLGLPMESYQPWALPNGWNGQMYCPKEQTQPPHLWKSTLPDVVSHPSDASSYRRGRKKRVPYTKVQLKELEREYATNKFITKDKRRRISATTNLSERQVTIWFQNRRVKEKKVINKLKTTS

SMILES strings stand for the structures. The source made the active and inactive calls.

For the compound `C[C@@H](c1ccccc1)N1C(=O)[C@H]2[C@H]3[C@H](O)[C@H](O)CC(=NOC[C@@H](O)COCc4ccco4)[C@@H]3CC[C@H]2C1=O`, the composite z-score in test [1] is -0.201 (inactive); in the test on XIP peptide (Xip251-270), -0.287. For the same compound, the z-score in test [2] was -0.842; in test [3], -1.25 (inactive).
Consider `CCOC(=O)CCN1C(=O)[C@H]2[C@H]3[C@H](O)[C@H](O)CC(=NNC(=O)OCc4ccc(OC)cc4)[C@@H]3CC[C@H]2C1=O`, for which the figures for the composite z-score (in test [1]; with XIP peptide (Xip251-270)) were 0.59 (inactive) and 0.05, respectively. The z-score in test [2] is -0.688; in test [3] it was 0.614 (inactive).
On to `CC(C)(C)N1C(=O)[C@H]2[C@H]3[C@H](O)[C@H](O)CC(=NOCc4ccccc4)[C@@H]3CC[C@H]2C1=O`, for which the composite z-score in test [1] is 0.691 (inactive); with XIP peptide (Xip251-270), 0.779. Besides, the values for the z-score in test [2] and in test [3] were 0.281 and 1.12 (inactive), respectively.
For `COc1ccc(O[C@H]2C=C[C@@H](c3ccccc3)O[C@@H]2COC(=O)CCC(C)=NOC(C)CN2CCCCc3nc(C)c(C)cc32)cc1` (some centres undefined), in that order: 0.422 (inactive), -0.674, -1.34 and -2.19 (inactive).
Regarding `CCOC(=O)NN=C1C[C@@H](O)[C@@H](O)[C@@H]2[C@@H]3C(=O)N(C(C)(C)C)C(=O)[C@@H]3CC[C@@H]12`, the composite z-score in test [1] is 0.63 (inactive); in the test on XIP peptide (Xip251-270), -0.145. Besides, the figures for the z-score in test [2] and in test [3] were 0.439 and -1.69 (inactive), respectively.
As to `CC(CCN1CCc2nc(-c3ccccc3)c(-c3ccccc3)cc2C1)=NOC(C)CN1CCCCc2nc(C)c(C)cc21` (centres undefined), the composite z-score was 0.685 (inactive) in test [1] and 0.312 in the test on XIP peptide (Xip251-270). Moreover, the z-score is 0.0201 in test [2] and -4.25 (inactive) in test [3].
On the same counts, the results for `C=CC[C@@H]1C=C[C@H](ON=C[C@@H](OC)[C@H](C)C=CCC(=O)OC)[C@@H](CO)O1` are -0.0604 (inactive), 0.168, 0.167 and -0.413 (inactive).
For `O=C1C2=CC[C@H]3C(=O)N(Cc4ccc5c(c4)OCO5)C(=O)[C@H]3[C@H]2[C@H](O)[C@@H]2O[C@H]12`, in that order: 0.225 (inactive), 0.0823, 1.68 and -0.229 (inactive).
Turning to `COC(=O)CC=C[C@@H](C)[C@@H](C=NO[C@H](C)c1cn([C@@H]2COC[C@H]2O)nn1)OC`, the composite z-score in test [1] is -0.107 (inactive); in the test on XIP peptide (Xip251-270), 0.446. Also, the z-score in test [2] was 0.354; in test [3], 0.0624 (inactive).
Consider `O=C1C[C@@H](O)[C@@H](O)[C@@H]2[C@@H]3C(=O)N(c4cccc(Oc5ccccc5)c4)C(=O)[C@@H]3CC[C@@H]12`, for which the composite z-score was -0.0811 (inactive) in test [1] and 0.726 in the test on XIP peptide (Xip251-270). Also, the z-score in test [2] is -0.61; in test [3], -4.11 (inactive).
With `O=C1[C@H]2[C@H]3[C@H](O)[C@H](O)CC(=NOCc4ccccc4)[C@H]3CC[C@H]2C(=O)N1c1cccc(Oc2ccccc2)c1`, the composite z-score was 0.297 (inactive) in test [1] and 0.723 in the test with XIP peptide (Xip251-270). Also, the z-score was -0.835 in test [2] and -1.3 (inactive) in test [3].
On the same counts, the results for `C[C@H]1Cc2c(-c3ccccc3)nc3c(c2CO1)CN(CCOc1ccccc1)CC3` are 0.15 (inactive), 0.771, 1.18 and -5.41 (inactive).
With `COC(=O)CC=C[C@@H](C)[C@@H](C=NO[C@@H](C)c1cc(-c2c(C)cc(C)cc2C)no1)OC`, the composite z-score in test [1] is 0.0164 (inactive); with XIP peptide (Xip251-270), -0.293. The z-score in test [2] was -1.12; in test [3], -3.69 (inactive).
Take `O=C(NN=C1C[C@@H](O)[C@@H](O)[C@@H]2[C@@H]3C(=O)N(c4cccc(Oc5ccccc5)c4)C(=O)[C@@H]3CC[C@@H]12)OCc1ccccc1`: the composite z-score in test [1] is -0.0987 (inactive); in the test with XIP peptide (Xip251-270), 0.381. For the same compound, the z-score in test [2] was -0.763; in test [3], -4.96 (inactive).
As for `O=C1C[C@@H](O)[C@@H](O)[C@@H]2[C@@H]3C(=O)N(Cc4ccc5c(c4)OCO5)C(=O)[C@@H]3CC[C@@H]12`, the composite z-score is 0.0648 (inactive) in test [1] and 0.353 in the test with XIP peptide (Xip251-270). For the same compound, the values for the z-score in test [2] and in test [3] were -0.522 and -0.682 (inactive), respectively.
With `COc1ccc(-c2ccc3c(n2)CCCN3CC(O)CN2CCCc3nc(C)c(C)cc32)cc1` (centres undefined), the composite z-score in test [1] is 2.32 (inactive); with XIP peptide (Xip251-270), 0.79. Besides, the z-score in test [2] was 0.618; in test [3], -9.12 (active).
On the same counts, the results for `CO[C@@H]1COC(=O)CC=C[C@@H](C)[C@@H]2C=C[C@H](O)[C@@H](COC(=O)CCC[C@H]1C)O2` are 0.0426 (inactive), 0.152, 0.149 and -0.262 (inactive).
For `CC[C@@H](c1ccccc1)n1c(=O)n2n(c1=O)[C@H]1[C@H](O)[C@@H]3O[C@@H]3C(=NOCC(C)C)[C@H]1CC2`, in that order: -0.242 (inactive), 0.68, -0.265 and -2.28 (inactive).
For `CCN1C(=O)[C@H]2[C@H]3[C@H](O)[C@H](O)CC(=NO[C@@H]4O[C@H](CO)[C@@H](O)[C@H](O)[C@H]4O)[C@@H]3CC[C@H]2C1=O`, in that order: -0.232 (inactive), -0.321, 1.82 and -0.0696 (inactive).
Turning to `CO[C@H]1COC(=O)CC=C[C@H](C)[C@@H](NS(=O)(=O)c2ccc(C)cc2)COC(=O)CC=C[C@@H]1C`, the composite z-score in test [1] is -0.116 (inactive); in the test on XIP peptide (Xip251-270), 0.0878. Further, the z-score in test [2] was -0.648; in test [3], 1.31 (inactive).
As for `CO[C@@H]1COC(=O)CCC[C@@H](C)[C@H](OC)COC(=O)CCC[C@H]1C`, the results for the composite z-score (in test [1]; in the test on XIP peptide (Xip251-270)) were -0.201 (inactive) and 0.201, respectively. Besides, the z-score in test [2] is -0.0787; in test [3], -1.03 (inactive).
